This is an account of results in the supplement of paper PMC9135407.

The experiment has as its system primary human hepatic stellate cells (donor 1). Put plainly: scaled lipid accumulation score (0 = DMSO-like, 1 = nortriptyline-like); higher = stronger HSC inactivation (lipid re-accumulation), active = hit call of the paper. Particulars: 48 h.
[1] abbreviates: library stock concentration: 1 mM.
The mark [2] stands for this setting: library stock concentration: 3.33 mM.
Setting [3] is: library stock concentration: 10 mM.
Where [4] appears, read: library stock concentration: 80 uM.
The mark [5] stands for this setting: library stock concentration: 400 uM.
[6] abbreviates: library stock concentration: 2 mM.
Where [7] appears, read: library stock concentration: 4.7 mM.

Molecules are shown by their SMILES. Where “and” joins values, the source holds several entries; their conditions need not be identical. Equal entries are not always repeated. Structures can show the parent of a compound that is named as a salt. Screen size: about 5,800 compounds; about 620 (11%) showed activity. The list comes from a sample in which actives are over-represented; it also holds similar structures and randomly drawn compounds. A number with no mark means an inactive call.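 The calls were made as follows: active = score above a cut-off or among the top three wells of a plate; in these data no inactive exceeds 0.85.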

On to `CC(Cc1ccc(O)c(O)c1)C(C)Cc1ccc(O)c(O)c1` (stereo not drawn) [Nordihydroguaiaretic Acid], for which the “scaled lipid accumulation score” value under setting [1] is 0.042. For the compound `COc1ccc(-n2c(C)c([N+](=O)[O-])c3ccc(O)cc32)cc1`, the “scaled lipid accumulation score” value was 0.252 under setting [2] and 0.703 under setting [3]. Regarding `O/N=C/c1ccc(-c2ccc(O)c(F)c2)c(Cl)c1O`, the “scaled lipid accumulation score” value under setting [3] was 0.02. Same read-out and setting: as for `COc1ccc([C@H]2CNC(=O)C2)cc1OC1CCCC1` [(S)-(+)-Rolipram], the figure is ≤ -0.006. Turning to `C[C@H](N)C(=O)CCCCCC(=O)O` [KAPA (hydrochloride)], the “scaled lipid accumulation score” value under setting [1] was 0.007.

For the compound `O=C1[C@H](Cc2ccc(O)cc2)N2C(=O)CCN(C(=O)NCc3ccccc3)[C@H]2CN1Cc1cccc2ccccc12`, the “scaled lipid accumulation score” value runs as follows: under setting [2], ≤ 0; under setting [3], 0.29.

Take `CC(=Cc1ccc(C(=O)O)cc1)c1ccc2c(c1)C(C)(C)CCC2(C)C` [TTNPB (Arotinoid Acid)]: the “scaled lipid accumulation score” value was ≤ 0 under setting [2] and ≤ -0.001 under setting [3].

On to `CC(=Cc1ccc(C(=O)O)cc1)c1ccc2c(c1)C(C)(C)CCC2(C)C`, for which the “scaled lipid accumulation score” value is, setting by setting: under setting [1], ≤ -0.021; under setting [3], ≤ 0. As for `CCCCCCCCCC(=O)N[C@@H](Cc1c[nH]c2ccccc12)C(=O)N[C@@H](CC(N)=O)C(=O)N[C@@H](CC(=O)O)C(=O)N[C@@H]1C(=O)NCC(=O)N[C@@H](CCCN)C(=O)N[C@@H](CC(=O)O)C(=O)N[C@H](C)C(=O)N[C@@H](CC(=O)O)C(=O)NCC(=O)N[C@H](CO)C(=O)N[C@@H]([C@H](C)CC(=O)O)C(=O)N[C@@H](CC(=O)c2ccccc2N)C(=O)O[C@@H]1C` [DAPTOMYCIN (5 millimolar/DMSO)], under setting [3], the “scaled lipid accumulation score” value was ≤ 0. As for `CC(C)c1nn(-c2c(Cl)cccc2Cl)c2nc(Cc3ccc(OCCO)cc3)[nH]c(=O)c12`, the “scaled lipid accumulation score” value is 0.074 under setting [4], 0.071 under setting [5], 0.275 under setting [6] and 0.136 under setting [3]. For `O=[N+]([O-])c1ccccc1S(=O)(=O)NCC1CCC(CNCC2CCc3ccccc3C2)CC1` (stereo not drawn) [NTNCB hydrochloride], the “scaled lipid accumulation score” value under setting [3] is 0.622. For `NC(=O)N/N=C/c1ccc(Oc2ccc(F)cc2)cc1`, under setting [3], the “scaled lipid accumulation score” value is 0.015. The same measure, in the same setting: then `C#C[C@]1(O)CC[C@H]2[C@@H]3CCc4cc(O)ccc4[C@H]3CC[C@@]21C`, with 0.186; and `C#C[C@]1(O)CC[C@H]2[C@@H]3CCC4=Cc5oncc5CC4(C)[C@H]3CCC21C` (stereo partly drawn) [Danazol], with 0.915 (active). Consider `C#C[C@]1(O)CC[C@H]2[C@@H]3CCc4cc(O)ccc4[C@H]3CC[C@@]21C` [Ethinyl Estradiol], for which the “scaled lipid accumulation score” value is ≤ 0 under setting [2] and 0.277 under setting [3]. For the compound `C#C[C@]1(O)CC[C@H]2[C@@H]3CCC4=Cc5oncc5C[C@]4(C)[C@H]3CC[C@@]21C` [Danazol], the “scaled lipid accumulation score” value is 0.447. The “scaled lipid accumulation score” value (library stock concentration: 5.9 mM) is 0.204 and 0.103. Further, under setting [3], the “scaled lipid accumulation score” value was ≤ 0.

Turning to `C#C[C@]1(O)CC[C@H]2[C@@H]3CCc4cc(O)ccc4[C@H]3CC[C@@]21C` [Ethinyl estradiol], the “scaled lipid accumulation score” value reads like this: (library stock concentration: 6.7 mM) 0.516; under setting [3], ≤ 0.

As to `C#C[C@]1(O)CC[C@H]2[C@@H]3CCC4=Cc5oncc5C[C@]4(C)[C@H]3CC[C@@]21C`, the “scaled lipid accumulation score” value under setting [3] is 0.336.

`CC(C)NCCN(C(C)C)S(=O)(=O)c1ccc(Cl)cc1Cl`: the “scaled lipid accumulation score” value under setting [3] is 0.722. Take `CCCCc1cc2ccccc2c(OCCN(C)C)n1` [Dimethisoquin hydrochloride]: the “scaled lipid accumulation score” value was 0.71.

Consider `CCc1oc2ccccc2c1C(=O)c1cc(Br)c(O)c(Br)c1` [Benzbromarone], for which the “scaled lipid accumulation score” value was 0.013. The “scaled lipid accumulation score” value under setting [2] was ≤ 0. Further, under setting [7], the “scaled lipid accumulation score” value was ≤ 0. Moreover, under setting [3], the “scaled lipid accumulation score” value was ≤ -0.001. On to `CCCCc1oc2ccccc2c1C(=O)c1cc(I)c(OCCN(CC)CC)c(I)c1.Cl` [Amiodarone hydrochloride], for which the “scaled lipid accumulation score” value under setting [3] is 1.04 (active). Turning to `CCCCc1oc2ccccc2c1C(=O)c1cc(I)c(OCCN(CC)CC)c(I)c1` [Amiodarone hydrochloride], the “scaled lipid accumulation score” value is 0.445. In addition, the “scaled lipid accumulation score” value (library stock concentration: 2.9 mM) is 0.417.

With `CCCCc1oc2ccc(NS(C)(=O)=O)cc2c1C(=O)c1ccc(OCCCN(CCCC)CCCC)cc1` [Dronedarone HCl], the “scaled lipid accumulation score” value under setting [2] is 0.642 and the “scaled lipid accumulation score” value under setting [3] was 0.263. Regarding `CCCCc1oc2ccccc2c1C(=O)c1cc(I)c(OCCN(CC)CC)c(I)c1`, the “scaled lipid accumulation score” value is 0.281 (library stock concentration: 7.3 mM) and 1.34 (active) (library stock concentration: 9.5 mM). For the compound `CCCCc1oc2ccccc2c1C(=O)c1cc(I)c(OCCN(CC)CC)c(I)c1.Cl` [Amiodarone HCl], the “scaled lipid accumulation score” value under setting [3] is 1.27 (active).

For `CCCCc1oc2ccccc2c1C(=O)c1cc(I)c(OCCN(CC)CC)c(I)c1` [Amiodarone], the “scaled lipid accumulation score” value (library stock concentration: 3.1 mM) is 0.438. Take `CCc1oc2ccccc2c1C(=O)c1cc(Br)c(O)c(Br)c1`: the “scaled lipid accumulation score” value under setting [3] was ≤ 0. Take `CCCCc1oc2ccccc2c1C(=O)c1cc(I)c(OCCN(CC)CC)c(I)c1` [Amiodarone HCl]: the “scaled lipid accumulation score” value under setting [2] is 0.394. In the case of `NC(=O)c1cc[n+](CC2=C(C(=O)O)N3C(=O)[C@@H](NC(=O)C(c4ccccc4)S(=O)(=O)[O-])[C@H]3SC2)cc1` (stereo partly drawn) [Cefsulodin sodium salt hydrate], the “scaled lipid accumulation score” value under setting [3] is 0.04. Take `NC(=O)c1ccc2nc(-c3ccc(Oc4ccc(Cl)cc4)cc3)[nH]c2c1` [Chk2 Inhibitor II]: the “scaled lipid accumulation score” value under setting [2] is ≤ 0. On to `CCCCCCCCCCCCC/C=C/[C@@H](O)[C@H](CO)NCCCCCCCC` [C8 Ceramine], for which the “scaled lipid accumulation score” value under setting [1] is 0.067.

As for `CCCCCCCCCCCCC/C=C/[C@@H](O)[C@H](CO)NCCCCCCCC` [C-8 Ceramine], under setting [1], the “scaled lipid accumulation score” value is 0.054.

`CCCCCC(O)C=CC1C(O)CC(O)C1CC=CCCCCOC` (stereo not drawn) [Prostaglandin F2.alpha. Alcohol methyl ether]: the “scaled lipid accumulation score” value under setting [1] was ≤ 0. Regarding `Cc1nc2c(-c3cnc(N)nc3)nc(N3CCOCC3)nc2n1C(C)C`, the “scaled lipid accumulation score” value is 0.019 under setting [2] and ≤ -0.001 under setting [3]. With `O=C1NC(=O)C(c2c[nH]c3ccccc23)=C1c1c[nH]c2ccccc12` [Bisindolylmaleimide IV], the “scaled lipid accumulation score” value is ≤ 0 under setting [1] and 0.045 under setting [2]. For `Nc1ccc2c3c(cccc13)C(=O)NC2=O` [4-Amino-1,8-naphthalimide] [listing 1 of 2 here], under setting [3], the “scaled lipid accumulation score” value is 0.886 (active). Turning to `Nc1ccc2c3c(cccc13)C(=O)NC2=O` [4-Amino-1,8-naphthalimide] [listing 2 of 2 here], the “scaled lipid accumulation score” value (library stock concentration: 23.6 mM) is 0.762. For the compound `CC(C)C[C@H](NP(=O)(O)O[C@@H]1O[C@@H](C)[C@H](O)[C@@H](O)[C@H]1O)C(=O)N[C@@H](Cc1c[nH]c2ccccc12)C(=O)O` [Phosphoramidon Disodium Salt], the “scaled lipid accumulation score” value is ≤ -0.009 under setting [2] and ≤ 0 under setting [3].

For the compound `Cc1cc(CN2CCN(c3c(Br)cnc4nc(-c5ccc(N6CCN(C)CC6)cc5)[nH]c34)CC2)no1`, the “scaled lipid accumulation score” value under setting [3] was 0.471. Regarding `Cc1cc(CN2CCN(c3c(Br)cnc4[nH]c(-c5ccc(N6CCN(C)CC6)cc5)nc34)CC2)no1`, the “scaled lipid accumulation score” value under setting [2] was 0.857 (active). `O=C(Nc1ccc(I)cc1)NC1CCCCC1`: the “scaled lipid accumulation score” value under setting [3] is 0.938 (active). For `CC(=O)c1ccc(S(=O)(=O)NC(=O)NC2CCCCC2)cc1` [Acetohexamide], the “scaled lipid accumulation score” value was ≤ 0. Further, the “scaled lipid accumulation score” value (library stock concentration: 6.2 mM) was ≤ 0. Besides, under setting [3], the “scaled lipid accumulation score” value is 0.116. Regarding `O=C(Nc1ccccc1)Nc1ccc(-c2ccc(C(=O)[C@@H]3CCC[C@H]3C(=O)O)cc2)cc1`, the “scaled lipid accumulation score” value by setting is: under setting [2], ≤ 0; under setting [3], ≤ 0.

Take `CCCCCC/C=C\CCCCCCCC(=O)OCC` [Palmitoleic Acid ethyl ester]: under setting [1], the “scaled lipid accumulation score” value is ≤ 0.

On to `COc1ccc(CCn2nnnc2C2(c3ccc(C)cc3)CC2)cc1` [Mephetyl tetrazole], for which the “scaled lipid accumulation score” value under setting [3] was ≤ -0.07. `COC(=O)C(C)c1ccc(C(=O)c2cccs2)cc1` (stereo not drawn) [Suprofen methyl ester]: the “scaled lipid accumulation score” value under setting [3] was ≤ 0. Consider `COC(=O)c1ccc2c(c1)NC(=O)/C2=C(\Nc1ccc(N(C)C(=O)CN2CCN(C)CC2)cc1)c1ccccc1` [Intedanib (BIBF 1120, Vargatef) (0.4 mM)], for which the “scaled lipid accumulation score” value under setting [5] was 0.323.

As to `CN1CCN(CC(=O)N2c3ccccc3C(=O)Nc3cccnc32)CC1` [Pirenzepine hydrochloride], the “scaled lipid accumulation score” value is, setting by setting: under setting [7], ≤ 0; under setting [3], ≤ 0. For `COC(=O)c1ccc2c(c1)NC(=O)/C2=C(\Nc1ccc(N(C)C(=O)CN2CCN(C)CC2)cc1)c1ccccc1` [Intedanib (BIBF 1120, Vargatef) (10 mM)], the “scaled lipid accumulation score” value under setting [3] is 1.51 (active). Take `CN1CCN(CC(=O)N2c3ccccc3C(=O)Nc3cccnc32)CC1` [Pirenzepine dihydrochloride]: the “scaled lipid accumulation score” value was ≤ 0. Further, under setting [3], the “scaled lipid accumulation score” value is ≤ 0. With `COC(=O)c1ccc2c(C(=Nc3ccc(N(C)C(=O)CN4CCN(C)CC4)cc3)c3ccccc3)c(O)[nH]c2c1`, the “scaled lipid accumulation score” value was 0.316 under setting [4], 0.522 under setting [5] and 0.258 under setting [6].

Consider `Cc1scc2c1N(C(=O)CN1CCN(C)CC1)c1ccccc1NC2=O` [Telenzepine 2HCl], for which, for the setting “library stock concentration: 5.4 mM”, the “scaled lipid accumulation score” value was 0.006. In the case of `CN1CCN(CC(=O)N2c3ccccc3C(=O)Nc3cccnc32)CC1` [Pirenzepine 2HCl], the “scaled lipid accumulation score” value (library stock concentration: 5.7 mM) is ≤ -0.006.

Consider `Cc1scc2c1N(C(=O)CN1CCN(C)CC1)c1ccccc1NC2=O` [Telenzepine hydrochloride], for which, under setting [3], the “scaled lipid accumulation score” value is 0.084. For the compound `COC(=O)c1ccc2c(c1)NC(=O)/C2=C(\Nc1ccc(N(C)C(=O)CN2CCN(C)CC2)cc1)c1ccccc1` [Intedanib  (BIBF 1120, Vargatef) (2 mM)], the “scaled lipid accumulation score” value under setting [6] is 0.838. For the compound `COC(=O)c1ccc2c(c1)NC(=O)C2=C(Nc1ccc(N(C)C(=O)CN2CCN(C)CC2)cc1)c1ccccc1` [Nintedanib (BIBF 1120)], the “scaled lipid accumulation score” value runs as follows: under setting [2], 1.2 (active); under setting [3], 1.33 (active). Take `COC(=O)c1ccc2c(c1)NC(=O)C2=C(Nc1ccc(N(C)C(=O)CN2CCN(C)CC2)cc1)c1ccccc1`: the “scaled lipid accumulation score” value under setting [3] was 0.976 (active). For `Cc1scc2c1N(C(=O)CN1CCN(C)CC1)c1ccccc1NC2=O` [Telenzepine dihydrochloride], the “scaled lipid accumulation score” value is ≤ 0. Moreover, under setting [3], the “scaled lipid accumulation score” value is 0.052 and 0.027.
